# Screens from PubChem.
# The list is not random: actives were taken first. Their share in the collection is about 10%.
# GPT2 inhibitor: Primary qHTS assay for inhibitors of Glutamate pyruvate transaminase 2 (GPT2); AID 1671188, 2021; actives 0.25% (n = 100,000); Recombinant GPT2, coupled pyruvate oxidase/HRP Amplex Red fluorescence; Potency, µM (titrated, usually from 57.7 µM), most hits filed as inhibitors; note: nearly all actives have a fitted effect of over 60% in size
#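 Fluorescence read-out: pyruvate from GPT2 turnover coupled to pyruvate oxidase, HRP and Amplex Red (0.2mM ThPP, 0.2U/mL PO and HRP, 50uM Amplex final). Substrates 250uM a-KG, 2mM L-alanine; enzyme 10ng/uL; 30 min RT.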
# HEK cytotox: Cytotoxic Profiling in HEK 293 Cell Line of Diverse Libraries Using Quantitative High-Throughput Screening; HEK 293 viability, ATP luminescence (CellTiter-Glo), 48-72 h; Potency, µM (series often up to 115 µM), usual class: inhibitors; actives 6.6% (n = 94,000); AID 1345083, 2018; note: nearly all actives have a fitted effect of over 60% in size
#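 Cytotoxicity was scored by loss of ATP-coupled luminescence (CellTiter-Glo) in HEK 293 cells. Compound treatment ran 48 or 72 hr at 37 degree Celsius, 5% CO2, 95% humidity.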
# NPR1 antag: Natriuretic polypeptide receptor (hNpr1) antagonism - Primary qHTS; Potency, µM (titrated, usually from 46.3 µM), actives largely listed as inhibitors; HEK293 hNpr1 GloSensor cGMP, ANP-stimulated luminescence; actives 1.6% (n = 76,000); calls by dose curve; note: nearly all actives have a fitted effect of over 60% in size
# Target sequence (P16066 whole entry, looked up): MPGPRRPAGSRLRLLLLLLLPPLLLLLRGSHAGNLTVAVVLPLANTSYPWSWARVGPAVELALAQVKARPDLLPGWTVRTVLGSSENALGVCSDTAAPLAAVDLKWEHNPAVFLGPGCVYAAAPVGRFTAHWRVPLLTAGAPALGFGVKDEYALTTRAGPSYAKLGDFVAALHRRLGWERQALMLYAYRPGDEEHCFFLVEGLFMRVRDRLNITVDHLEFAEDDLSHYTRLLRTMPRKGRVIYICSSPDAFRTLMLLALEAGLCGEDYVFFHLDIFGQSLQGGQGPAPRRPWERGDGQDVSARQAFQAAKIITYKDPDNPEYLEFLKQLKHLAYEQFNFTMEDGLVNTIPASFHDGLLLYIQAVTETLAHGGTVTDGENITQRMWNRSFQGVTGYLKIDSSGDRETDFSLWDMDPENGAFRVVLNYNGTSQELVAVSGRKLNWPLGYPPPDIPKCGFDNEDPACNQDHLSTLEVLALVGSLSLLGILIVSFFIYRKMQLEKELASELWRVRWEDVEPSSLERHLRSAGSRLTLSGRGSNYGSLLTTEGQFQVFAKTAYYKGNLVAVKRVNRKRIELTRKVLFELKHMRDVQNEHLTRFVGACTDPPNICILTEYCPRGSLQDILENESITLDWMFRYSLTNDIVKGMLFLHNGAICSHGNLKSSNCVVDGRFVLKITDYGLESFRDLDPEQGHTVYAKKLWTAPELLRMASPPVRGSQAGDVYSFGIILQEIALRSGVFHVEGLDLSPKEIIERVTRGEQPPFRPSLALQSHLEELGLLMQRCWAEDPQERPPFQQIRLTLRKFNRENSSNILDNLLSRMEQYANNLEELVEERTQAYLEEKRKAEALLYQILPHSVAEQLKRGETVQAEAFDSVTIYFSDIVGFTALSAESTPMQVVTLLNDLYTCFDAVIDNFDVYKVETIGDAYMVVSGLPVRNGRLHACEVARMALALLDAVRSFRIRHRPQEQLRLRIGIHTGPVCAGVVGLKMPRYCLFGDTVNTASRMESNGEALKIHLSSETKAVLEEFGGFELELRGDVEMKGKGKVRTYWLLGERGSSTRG
#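 HEK293 cells stably expressing human Npr1 and cGMP GloSensor pGS-40F, loaded 2 h with 2% GloSensor reagent, given compound 30 min at room temperature. Luminescence read before and 20 min after 0.1 nM hNppA.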
# FLuc inh: Firefly luciferase inhibition profiling of diverse chemical library using quantitative high-throughput screening | Luciferin 4-monooxygenase (Photinus pyralis), P08659 | purified P. pyralis luciferase, luminescence, biochemical | Potency, µM (highest dose often 115 µM), hits mostly inhibitors | actives 2.5% (n = 76,000); note: nearly all actives have a fitted effect of over 65% in size
#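 Luminescence read by CCD imaging after purified firefly luciferase (10nM final) was added to substrate buffer holding 10uM D-luciferin and 10uM ATP, pH 7.5, pre-dosed with compound.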
# 3T3 cytotox: Cytotoxic Profiling in NIH 3T3 Cell Line of Diverse Libraries Using Quantitative High-Throughput Screening; NIH 3T3 viability, CellTiter-Glo ATP luminescence, 48-72 h; Potency, µM (titrated, usually from 96.7 µM), hits mostly inhibitors; actives 4.3% (n = 94,000); note: nearly all actives have a fitted effect of over 55% in size
#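 First NIH 3T3 cells are plated at 400 cells/well; next compound is pinned in; then plates incubate 48 or 72 hr at 37 °C; finally CellTiter-Glo is added and luminescence read after 10 min.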
# Hits are given with their value; i = inactive; ? = inconclusive; nt = no result shown; ! = not confirmed by another sample. Unless noted, calls come from the whole dose curve; as a rule, active = well fitted curve in the direction sought with a large enough effect; inconclusive = small, poorly fitted or top-dose-only effect, or another doubt; inactive = no such curve, though single readings can be large; an effect the other way counts as inactive or inconclusive.
SMILES,GPT2 inhibitor,HEK cytotox,NPR1 antag,FLuc inh,3T3 cytotox
CCn1ccnc1CN(C)Cc1cn(Cc2ccccc2)nc1-c1cc2ccccc2o1,i,45µM,i,i,40µM
Cn1ncc2c(C(=O)NCc3cccs3)cc(-c3ccc(Cl)cc3)nc21,i,?,nt,nt,?
CN(C)c1ncc2c(n1)C(C)(C(=O)Nc1ccncc1)CCC2 (configuration not stated),i,?,i,i,10µM
N[C@H]1CN(C(=O)c2ccccc2Oc2ccccc2)C[C@@H]1C1CC1,?,i,i,i,?
COc1cc(OC)cc(C(=O)NCC2CCCN(Cc3cccc(C)n3)C2)c1 (configuration not stated),?,i,i,i,i
CN1C(=O)C(CC(=O)NCC2CCN(Cc3ccccc3F)CC2)=C2CCCCC21 (configuration not stated),i,i,i,i,i
COc1ccc(-c2[nH]nc3ncc(-c4cccc(N(C)C)c4)nc23)c(C)c1,i,?,i,i,?
COc1ccccc1Nc1ccnc(N2CCC(NC(=O)Cc3ccc(F)cc3)CC2)n1,i,45µM,nt,nt,?
COCC1CN(C(C)=O)CC12CCN(C(=O)c1cccnc1C)CC2 (configuration not stated),i,i,i,i,i
CC(C)NC(=O)CCC1CCN(C(=O)c2ccccc2F)CC1,i,i,i,40µM,i
Cc1c(F)cccc1NC(=O)N1CCCC(Cn2cnc3cccnc32)C1 (configuration not stated),i,?,i,i,i
CC(C)N1C(=O)C2(CCCC2)C1C(=O)O (configuration not stated),i,i,i,i,i
COC(=O)[C@H](Cc1ccc(OC)cc1)NC(=O)[C@H]1CN(C(=O)Nc2ccccc2)CCN1S(C)(=O)=O,i,i,i,i,i
CC(=O)NC1(C)CCCN(Cc2cc(-c3cccc(C(F)(F)F)c3)cs2)C1 (configuration not stated),i,?,i,?,?
COCC(=O)N1CC2(Cc3ccccc3N([S+](C)(=O)[O-])C2)C1,i,?,i,i,i
COC(=O)c1ccc2nc(C[C@@H]3C[C@@H](C(C)C)[C@H](CNC4CCN(C)CC4)C=C3C)[nH]c2c1,i,22µM,i,i,25µM
Cn1ncc2c(C(=O)NCc3cccc(Cl)c3)cc(-c3ccsc3)nc21,i,31.6µM,nt,nt,15.8µM
CCc1cccc2c(C(CC(=O)NCCc3ccc(OC)c(OC)c3)c3ccccc3OC)c[nH]c12 (configuration not stated),i,35.5µM,i,i,?
O=C(NC1CC1)c1cn(CCC2CCCCN2C(=O)C2CC2)nn1 (configuration not stated),i,i,nt,nt,i
CC1=C[C@@H](CN(C)C)[C@H](C(C)C)C[C@H]1Cc1nc2ncc(Cl)cc2[nH]1,i,79.4µM,i,i,70.8µM
Cc1ccc(-c2ncc(NC(=O)c3cc(F)ccc3F)cn2)cc1,i,i,i,?,i
OCc1cccc(-c2cc3c(cn2)CN(CCc2ccccc2)CCN3)c1,i,?,i,i,?
COc1ccc(-c2nc(-c3c(C)noc3C)cc3c2cc(-c2ccccc2)n3C)cn1,i,?,i,i,50µM
c1ccc(-c2noc(-c3nc(-c4ccccn4)no3)n2)cc1,i,i,i,i,i
COc1ccccc1Nc1ccnc(N2CCC(NC(=O)c3ccc(F)cc3)CC2)n1,i,i,nt,nt,i
SMILES,GPT2 inhibitor,HEK cytotox,NPR1 antag,FLuc inh,3T3 cytotox
COc1cc(OC)cc(OCc2nc3c(n2Cc2ccccc2)C(=O)N(Cc2ccccc2F)CCN3)c1,i,32µM,i,i,?
COCC(=O)N1CCc2nc(C)nc(-c3ccc(Cl)cc3)c2CC1,i,i,i,i,i
Fc1ccc(C2Cn3nnc(-c4nc(-c5ccc(C(F)(F)F)cc5)no4)c3CO2)cc1 (configuration not stated),i,i,i,i,i
O=C(NCC1CCOCC1)[C@@H]1C[C@@H](c2ccc(F)cc2)N([S+](=O)([O-])c2cccnc2)C1,i,?,i,i,i
COCCN1CCNc2cc(-c3ccc(Oc4ccccc4)cc3)ncc2C1,i,50µM,?,28µM,45µM
CCCN(C)c1nccnc1OC1CCN(C(=O)c2cccc(OC)c2OC)C1 (configuration not stated),?,?,i,32µM,?
O=C(Nc1cccc(F)c1)N1Cc2[nH]cnc2C[C@H]1c1nc(-c2ccc3c(c2)OCO3)no1,i,?,i,i,?
CCCC(=O)NC1CCCN(c2ccnc3ccnn23)C1 (configuration not stated),i,i,nt,nt,i
O=C(c1ccc(C(F)(F)F)cc1)N1CCC2(CC1)C(=NC1CCCCC1)NC(=O)N2c1cc(F)cc(F)c1,?,i,nt,nt,?
CN1C[C@@H](NC(=O)Nc2ccccc2)C[C@H]1c1nc(Cc2ccccc2)no1,i,?,i,45µM,?
CN1CC(=O)N(c2ccc(Cl)cc2)Cc2c1ncnc2N1CCC(Cc2ccccc2)CC1,i,32µM,i,i,?
S=C(Nc1cccc2ccccc12)N[C@H]1CO[C@H]2[C@@H]1OC[C@H]2OCc1ccccc1,i,63µM,?,i,?
COc1ccccc1-c1ccc(C(=O)N2CCC(NC(C)=O)CC2)cc1,i,?,nt,nt,i
COCCNC(=O)CCc1c(C)nn(-c2ccc(F)cc2)c1Oc1ccc(F)cc1F,i,?,i,i,25.1µM
O=C(O)CCn1ncc2cc(OC3CCN(C(=O)COc4ccccc4)CC3)ccc21,i,i,i,i,50µM
Cn1ncc2c(C(=O)NCc3ccc(F)cc3)cc(-c3ccccc3F)nc21,nt,i,nt,nt,?
O=C(NCc1ccc(F)cc1)c1cc(-c2ccc[nH]2)n[nH]1,i,i,?,i,i
Cn1ncc2c(C(=O)NCc3cccc(Cl)c3)cc(-c3ccc(F)cc3)nc21,i,35.5µM,nt,nt,?
O=C(NCc1ccc(F)c(F)c1)c1ccc2nnc(-c3cccc(C(F)(F)F)c3)n2c1,i,32µM,nt,nt,25µM
O=c1[nH]c(C2CCCN(Cc3ccc(F)cc3)C2)nn1-c1ccc(Cl)cc1 (configuration not stated),i,44.7µM,i,i,35.5µM
COc1ccc(-n2nc(C3CCN(Cc4ccc(C(F)(F)F)cc4)CC3)[nH]c2=O)cc1,i,31.6µM!,?,i,?
CC(C)C1CN(C(=O)c2ccccc2-c2ncc[nH]2)CCC(=O)N1CC1CC1 (configuration not stated),i,i,i,i,i
CC(=O)NC[C@@H]1C=C(C)[C@H](Cc2nc3ccccc3n2C)C[C@H]1C(C)C,i,35µM,?,i,79µM
